This is an account of results in publication PMC4336329 (PLoS ONE, 2015).

The structures appear in SMILES notation. The whole screen tested about 310,000 compounds, of which about 14,000 (4.5%) showed an effect of 50% or more. The effect is printed as a negative number. The full list was thinned out, with strong results kept by preference.
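Also: peak tail current of the secondary pulse compared with the same well before compound.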

human ether-à-go-go-related gene (hERG) potassium channel, sequence (Q12809 whole entry, looked up): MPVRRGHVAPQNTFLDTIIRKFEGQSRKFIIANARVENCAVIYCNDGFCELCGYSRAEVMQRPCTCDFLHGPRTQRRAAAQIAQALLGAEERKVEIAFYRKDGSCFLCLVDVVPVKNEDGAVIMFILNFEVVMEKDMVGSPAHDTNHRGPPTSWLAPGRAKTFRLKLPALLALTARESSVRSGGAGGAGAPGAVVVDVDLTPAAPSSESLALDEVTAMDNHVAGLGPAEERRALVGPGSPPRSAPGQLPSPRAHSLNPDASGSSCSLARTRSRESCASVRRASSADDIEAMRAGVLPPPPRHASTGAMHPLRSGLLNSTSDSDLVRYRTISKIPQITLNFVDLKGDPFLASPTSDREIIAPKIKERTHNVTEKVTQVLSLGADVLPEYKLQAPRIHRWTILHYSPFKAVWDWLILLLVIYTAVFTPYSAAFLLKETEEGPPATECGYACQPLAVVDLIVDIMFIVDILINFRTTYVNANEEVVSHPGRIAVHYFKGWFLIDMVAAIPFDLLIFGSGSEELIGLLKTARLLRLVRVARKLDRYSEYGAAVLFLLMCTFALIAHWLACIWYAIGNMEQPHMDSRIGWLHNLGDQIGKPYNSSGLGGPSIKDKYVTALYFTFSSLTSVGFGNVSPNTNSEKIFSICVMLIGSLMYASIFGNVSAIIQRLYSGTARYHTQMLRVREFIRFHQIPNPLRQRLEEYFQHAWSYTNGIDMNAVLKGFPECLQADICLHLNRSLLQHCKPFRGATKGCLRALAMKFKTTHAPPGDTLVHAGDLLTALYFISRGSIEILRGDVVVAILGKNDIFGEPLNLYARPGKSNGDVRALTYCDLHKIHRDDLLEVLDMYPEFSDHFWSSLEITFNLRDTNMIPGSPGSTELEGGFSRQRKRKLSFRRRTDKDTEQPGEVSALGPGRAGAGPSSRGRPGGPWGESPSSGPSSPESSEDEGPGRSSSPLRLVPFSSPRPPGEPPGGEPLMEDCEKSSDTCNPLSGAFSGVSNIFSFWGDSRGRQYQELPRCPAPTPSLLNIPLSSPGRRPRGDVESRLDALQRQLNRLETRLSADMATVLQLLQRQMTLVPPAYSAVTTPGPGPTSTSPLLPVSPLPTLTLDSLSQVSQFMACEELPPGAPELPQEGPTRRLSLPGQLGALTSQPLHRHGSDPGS

This experiment concerns the target human ether-à-go-go-related gene (hERG) potassium channel (human, UniProt Q12809). As to the kind of experiment: primary screen, population patch clamp on CHO cells stably expressing hERG; higher = less effect of the substance.
Take `Cn1c(Cc2ccccc2)nnc1SCc1nc2ccccc2c(=O)[nH]1`: the “hERG current change (%, negative = inhibition) at 10uM” value is given as -1.69%.

`O=C(CN1CCN(c2ccc(F)cc2)CC1)Nc1ccccc1Br`: the “hERG current change (%, negative = inhibition) at 10uM” value is 12.5%.

Consider `O=C(CN(C(=O)c1csnn1)c1cccc2c1CCCC2)NCc1ccc(F)cc1`, for which the “hERG current change (%, negative = inhibition) at 10uM” value is listed as -57.7%.

Consider `O=C(CCCN1C(=O)/C(=C/c2cccs2)SC1=S)Nc1cc([N+](=O)[O-])ccc1O`, for which the “hERG current change (%, negative = inhibition) at 10uM” value was 21.1%.

Take `CCOC(=O)N1CCC(NC(=O)c2cccc3c2C(=O)N(CCOC)C3)CC1`: the “hERG current change (%, negative = inhibition) at 10uM” value worked out at -1.34%.

In the case of `CCOC(=O)C1CCN(S(=O)(=O)c2ccc(OCC(=O)OC)cc2)CC1`, the “hERG current change (%, negative = inhibition) at 10uM” value is on record as -9.54%.

With `O=C(Nc1ccnn1C1CCN(C/C=C/c2ccccc2)CC1)c1ccccc1Cl`, the “hERG current change (%, negative = inhibition) at 10uM” value is listed as -83.8%.

As for `O=C1C2(c3ccccc3)CN(CCO)CC1(c1ccccc1)CN(CCO)C2`, the “hERG current change (%, negative = inhibition) at 10uM” value came to -10.6%.

For the compound `Cc1c(CC(=O)N2CCN(C(=O)C3COc4ccccc4O3)CC2)c(=O)oc2cc(O)c(Cl)cc12` (stereo not drawn), the “hERG current change (%, negative = inhibition) at 10uM” value is reported as -52.4%.

For the compound `CCN(CCNC(=O)C1CCN(Cc2nc(-c3ccc(Cl)cc3)oc2C)CC1)c1ccccc1`, the “hERG current change (%, negative = inhibition) at 10uM” value is recorded as -65.9%.

In the case of `Cc1ccc(OCC(=O)N(Cc2cccs2)C2CCS(=O)(=O)C2)cc1` (stereo not drawn), the “hERG current change (%, negative = inhibition) at 10uM” value is on record as -8.3%.

As to `C=CCN(CC(=O)NCc1ccc(F)cc1)C(=O)c1csnn1`, the “hERG current change (%, negative = inhibition) at 10uM” value is listed as -18.2%.

For `COc1ccccc1NC(=O)Nc1cnccn1`, the “hERG current change (%, negative = inhibition) at 10uM” value is on record as -1.51%.

Regarding `COc1ccccc1NC(=O)COc1coc(CN2CCN(c3ccccc3)CC2)cc1=O`, the “hERG current change (%, negative = inhibition) at 10uM” value is on record as -60%.

In the case of `Cc1ccc(S(=O)(=O)N(C)c2ccc(OCC(=O)NCC3(N(C)C)CCCCC3)cc2)cc1`, the “hERG current change (%, negative = inhibition) at 10uM” value was -73.5%.

For `CCOC(=O)C1CCCN(C(=O)c2ccc([N+](=O)[O-])cc2)C1` (stereo not drawn), the “hERG current change (%, negative = inhibition) at 10uM” value stood at -14.4%.

`Cc1cccc(COCC(Cc2ccccc2)N2CCN(C(=O)c3cccc(Cl)c3)CCC2=O)c1` (stereo not drawn): the “hERG current change (%, negative = inhibition) at 10uM” value was -15.1%.

Take `CCN1C(=O)c2ccccc2Sc2ccc(C(=O)NCCC(C)C)cc21`: the “hERG current change (%, negative = inhibition) at 10uM” value is recorded as -7.94%.

As for `CCN(CC)CCCNC(=O)C(C)n1nc(C)c2sc3ccccc3c2c1=O` (stereo not drawn), the “hERG current change (%, negative = inhibition) at 10uM” value was -19.7%.

In the case of `COc1ccc(CNC(=O)C(=O)NCC2OCCN2S(=O)(=O)c2ccc(F)cc2)cc1` (stereo not drawn), the “hERG current change (%, negative = inhibition) at 10uM” value is reported as -3.41%.

As for `Cc1ccc(S(=O)(=O)N(C)c2ccc(OCC(=O)Nc3nc4ccccc4s3)cc2)cc1`, the “hERG current change (%, negative = inhibition) at 10uM” value is reported as 17.8%.

With `Cn1c(=O)n(CC(=O)N2CCOCC2)c2ccccc21`, the “hERG current change (%, negative = inhibition) at 10uM” value is reported as 3.76%.

Consider `Cc1nn(-c2ccccc2)c(C)c1C(=O)OCC(=O)Nc1ccccc1`, for which the “hERG current change (%, negative = inhibition) at 10uM” value is reported as -7.85%.

With `O=C(Nc1cccc(Cl)c1)Nc1cnccn1`, the “hERG current change (%, negative = inhibition) at 10uM” value is listed as 29.1%.

For `COc1cc(OC)cc(-c2c(-c3ccc(F)cc3)c3cc(-c4ccc5cc[nH]c5c4)ccc3n2C)c1`, the “hERG current change (%, negative = inhibition) at 10uM” value is 14.2%.

As to `COc1cc(/C=C2\C(=O)ON=C2c2ccccc2)cc(Cl)c1O`, the “hERG current change (%, negative = inhibition) at 10uM” value was -49.9%.

For the compound `CN(C)c1ccc(C=NCCc2ccc(S(N)(=O)=O)cc2)cc1`, the “hERG current change (%, negative = inhibition) at 10uM” value was 6.19%.

For `Cc1cnc(NC(=O)CC2CCCC2)s1`, the “hERG current change (%, negative = inhibition) at 10uM” value came out at 21.5%.

For the compound `OCCCNc1c2ccccc2nc2ccccc12`, the “hERG current change (%, negative = inhibition) at 10uM” value is reported as -65.6%.

Consider `COc1cccc(CC2(CO)CCCN(Cc3ccc(OC(F)F)cc3)C2)c1` (stereo not drawn), for which the “hERG current change (%, negative = inhibition) at 10uM” value is -68.6%.
